IL1B secr inh – blocks inflammasome-driven IL-1 beta release; AID 743279; activity change, % at 57.5 µM; THP-1 LPS/ATP IL-1B secretion, AlphaLISA, 16 h; active compounds read low; hit rate 4.7% among 360,000; in the data active = activity change below about -50%; inconclusive = mostly about -30% to -49%
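THP-1 cells pretreated 1 hr with compounds (up to 57.5 uM final), then stimulated with LPS (250 ng/mL final) plus ATP (1.25 mM final); secreted IL-1B measured by AlphaLISA after 16 hr, decreased signal indicating inhibition.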
HT1080 IDH1KD tx – kills HT-1080 cells with IDH1 knockdown. HT-1080 IDH1 knockdown viability, ATP luminescence, 48 h. hit rate 2% among 360,000. Potency, µM (series often up to 46.1 µM), hits mostly cytotoxic
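Luminescent ATP read-out (CellTiter-Glo, 10 min at room temperature) after 48 h compound exposure at 37 °C gave viability of IDH1-knockdown HT-1080 cells. Activity was normalised to DMSO and cell-free wells, then fitted as concentration-response curves.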
TDP1 cell noCPT – qHTS for Inhibitors of human tyrosyl-DNA phosphodiesterase 1 (TDP1): qHTS in cells in absence of CPT. AID 686978, 2013. hit rate 15% among 420,000. DT40 Tdp1-/- hTDP1 cells, no CPT, ATP luminescence, 48 h. Potency, µM (series often up to 46.2 µM), usual class: inhibitors; note: nearly all actives have a fitted effect of over 55% in size
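Readout: luminescence from CellTiter-Glo after 30 min in the dark at RT. Cells: DT40 Tdp1-/- with stable hTDP1, 400/well. Exposure: compounds alone, ≥48 hr, 37 °C.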
HT1080NT lethal – kills 2HG-producing HT-1080-NT fibrosarcoma cells | HT-1080-NT fibrosarcoma viability, CellTiter-Glo ATP luminescence, 48 h | Potency, µM (titrated, usually from 46.1 µM), hits mostly cytotoxic | hit rate 1.6% among 360,000 | AID 686970;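 note: NT is the 2HG producing partner of a matched IDH1 knockdown line; nearly all actives have a fitted effect of over 55% in size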
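Luminescent CellTiter-Glo readout after 48 hours of compound exposure at 37 degrees C defined viability of HT-1080-NT cells. Activity was normalized to DMSO wells and cell-free media wells; concentration-response curves were fitted and assigned curve classes.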
TDP1 cell CPT – DT40-hTDP1 cell growth loss with CPT. chicken DT40 Tdp1-/-;hTDP1 cells + 20 nM CPT, ATP luminescence, 48 h. AID 686979. hit rate 12% among 420,000. Potency, µM (top dose mostly 46.2 µM), most hits filed as inhibitors; note: nearly all actives have a fitted effect of over 55% in size
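Chicken DT40 Tdp1-/- cells complemented with human TDP1, 400 cells/well, exposed to compounds plus 20 nM camptothecin for at least 48 h at 37 C; viability read as ATP content by CellTiter-Glo luminescence.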
Large screens that a line does not name were inactive. Sampled rows, rich in hits. Any-hit rate of the full collection: about 19%. Unless noted, calls come from the whole dose curve; as a rule, active = well fitted curve in the direction sought with a large enough effect; inconclusive = small, poorly fitted or top-dose-only effect, or another doubt; inactive = no such curve, though single readings can be large; an effect the other way counts as inactive or inconclusive.

CCN(CC)CCn1nc(C)nc1-c1ccccc1O	none
COc1ccc(NC(=S)Nc2ccc3nsnc3c2)cc1	HT1080 IDH1KD tx inconclusive, TDP1 cell noCPT 18µM, TDP1 cell CPT 6.5µM
O=C1CCC(=O)N1N1C(=O)C2C3c4ccccc4C(c4ccccc43)C2C1=O (centres undefined)	none
COc1ccc(CN(C(C)=O)c2cccc(C)c2C)cc1	HT1080 IDH1KD tx inconclusive, TDP1 cell noCPT inconclusive, HT1080NT lethal 16.4µM, TDP1 cell CPT inconclusive
O=c1[nH][nH]c(-c2ccccc2O)c1C(C[N+](=O)[O-])c1ccccc1 (centres undefined)	TDP1 cell noCPT 5.17µM, TDP1 cell CPT 4.61µM
O=C(NNC(=O)c1cc(Br)c(Br)s1)c1csc(N2CCOCC2)n1	HT1080 IDH1KD tx inconclusive
Cc1sc2nc(SCC(=O)NCCOCCO)n(C)c(=O)c2c1C	none
COc1ccc(/C=N/n2c(=S)n(C)c3ccccc32)cc1OC	TDP1 cell CPT inconclusive
COc1ccc(CC2(C)OC(c3ccc([N+](=O)[O-])cc3)=NN2C(C)=O)cc1 (centres undefined)	TDP1 cell noCPT inconclusive, TDP1 cell CPT inconclusive
COCC1CCCCN1C(=O)c1ccc2nc(Cc3ccc(OC)c(OC)c3)oc2c1 (centres undefined)	TDP1 cell noCPT inconclusive, TDP1 cell CPT 11.6µM
O=C(Nc1cccc(F)c1)c1ccc(Cn2cc([N+](=O)[O-])cn2)o1	none
CCN(CC)C(=O)c1cccc(-c2csc(C(O)c3ccc(F)cc3)n2)c1 (centres undefined)	TDP1 cell noCPT inconclusive, TDP1 cell CPT 15µM
C[C@@H]1CCCCO[C@H](CN(C)C(=O)Nc2ccc3c(c2)OCO3)[C@H](C)CN([C@@H](C)CO)C(=O)c2cc(NS(=O)(=O)c3ccc(Cl)cc3)ccc2O1	TDP1 cell noCPT 16.4µM, TDP1 cell CPT 16.4µM
OCCN1CCN(C(c2ccc(Cl)cc2Cl)c2sc3nc(-c4ccco4)nn3c2O)CC1 (centres undefined)	none (no result: IL1B secr inh, HT1080 IDH1KD tx, HT1080NT lethal)
O=[N+]([O-])c1cc(S(=O)(=O)N2CCOCC2)ccc1OCc1ccccc1C(F)(F)F	none
COCCNC(=S)N(CCc1c(C)[nH]c2ccc(Cl)cc12)Cc1cccnc1	IL1B secr inh inconclusive, TDP1 cell noCPT 21µM, TDP1 cell CPT inconclusive
COCCNC(=O)CSC1=N/C(=C/c2ccc(Cl)c(Cl)c2)C(=O)N1c1ccccc1F	IL1B secr inh -99, HT1080 IDH1KD tx inconclusive, TDP1 cell noCPT 21µM, HT1080NT lethal inconclusive, TDP1 cell CPT 15µM
CC1(C(=O)Nc2cccc(OC(F)(F)F)c2)Cc2c(-c3ccc4c(c3)OCO4)ccnc2O1 (centres undefined)	HT1080 IDH1KD tx 16µM, TDP1 cell noCPT inconclusive, HT1080NT lethal inconclusive, TDP1 cell CPT 21µM
O=C(CN(c1cccc(Br)c1)S(=O)(=O)c1ccccc1)N/N=C/c1cc([N+](=O)[O-])ccc1O	HT1080 IDH1KD tx 14.6µM, TDP1 cell noCPT inconclusive, HT1080NT lethal 7.31µM, TDP1 cell CPT inconclusive
O=C(C1CCN(S(=O)(=O)c2ccccc2)CC1)N1CCOCC1	none
COc1ccc(NC(=O)C2(C)Cc3c(-c4ccc(NC(C)=O)cc4)ccnc3O2)cc1OC (centres undefined)	TDP1 cell noCPT 13µM, TDP1 cell CPT inconclusive
Cc1ccc(N2CCN(S(=O)(=O)c3nnc(NC(=O)c4ccco4)s3)CC2)cc1	none
CC1CN(C(=O)Cn2cc(SCC(=O)N3CCOCC3)c3ccccc32)CC(C)O1 (centres undefined)	none
CCOC(=O)N1CCN(C(=O)c2cccc(N3C(=O)NC4CC3(C)Oc3ccc(Cl)cc34)c2)CC1 (centres undefined)	HT1080 IDH1KD tx 7.3µM, TDP1 cell noCPT 3.3µM, HT1080NT lethal 7.3µM, TDP1 cell CPT inconclusive
Cc1noc(C)c1COC(=O)c1cc(=O)[nH]c2ccccc12	none
COc1cccc(-c2cnc(C(O)c3cc(F)cc(Cl)c3)[nH]2)c1 (centres undefined)	TDP1 cell noCPT inconclusive, TDP1 cell CPT inconclusive
S=C(NCCc1ccccc1)N1CCN(C23CC4CC(CC(C4)C2)C3)CC1	IL1B secr inh -84, TDP1 cell noCPT 8.2µM, TDP1 cell CPT 10µM
Cc1nn(-c2ccccc2)c2c1C(c1ccc(O)c(O)c1)N1C(=N2)C(Nc2ccccc2)=Nc2ccccc21 (centres undefined)	none
CC1(C)Cc2nc3sc4c(NCCO)ncnc4c3cc2CS1	TDP1 cell noCPT 20.6µM, TDP1 cell CPT inconclusive
O=C(Nc1cccc(Cl)c1N1CCOCC1)c1cccs1	HT1080NT lethal inconclusive, TDP1 cell CPT inconclusive
CCC(=O)c1ccccc1OCCCN1CCC(Cc2ccccc2)CC1	IL1B secr inh -89, HT1080 IDH1KD tx inconclusive, TDP1 cell noCPT inconclusive, HT1080NT lethal 18µM, TDP1 cell CPT inconclusive
COc1ccc(N2CCN(CCCNC(=O)c3ccc4nc(Cc5ccccc5)oc4c3)CC2)cc1	TDP1 cell noCPT 6.51µM, TDP1 cell CPT 6.51µM (no result: IL1B secr inh, HT1080 IDH1KD tx, HT1080NT lethal)
O=C1NC[C@H](CCCCN2C[C@H](Cc3ccc(O)cc3)N(CCC3CCCCC3)C(=O)C2=O)N(CCC2CCCCC2)C1=O	IL1B secr inh inconclusive
Cc1onc(-c2ccccc2)c1C(=O)N1CCN(c2ccccc2)CC1	TDP1 cell noCPT inconclusive, TDP1 cell CPT inconclusive
Cc1cc(C)cc(Oc2cc(NC(=O)c3cn(C)nc3C)cc([N+](=O)[O-])c2)c1	HT1080 IDH1KD tx inconclusive, TDP1 cell noCPT 1.41µM, HT1080NT lethal inconclusive, TDP1 cell CPT 2.24µM
CC(=O)c1cccc(-c2ccnc3c2CC(C(=O)Nc2ccccc2)O3)c1 (centres undefined)	TDP1 cell noCPT inconclusive, TDP1 cell CPT 16µM
Clc1ccccc1CNCC1CCCO1 (centres undefined)	none
COc1ccc(/C=N/n2c(N)nc(-c3ccccc3)c2-c2ccccc2)cc1	IL1B secr inh inconclusive, TDP1 cell noCPT 16µM, TDP1 cell CPT 26µM
OCCNCc1cc(Br)ccc1OCc1ccccc1	IL1B secr inh -58, TDP1 cell noCPT 16µM, TDP1 cell CPT 23µM
O=c1[nH]c(Cc2ccccn2)nc2scc(-c3ccc(Cl)cc3)c12	TDP1 cell CPT inconclusive
COc1ccc(C2C(C#N)=C(N)Oc3cc(C)[nH]c(=O)c32)cc1OC (centres undefined)	none
NNC(=O)c1n[nH]c2c1CC(C1CCCCC1)CC2 (centres undefined)	TDP1 cell noCPT 5.8µM, TDP1 cell CPT 5.2µM
COc1ccc(NC(C)C(=O)N/N=C/c2c(O)ccc3ccccc23)cc1 (centres undefined)	HT1080 IDH1KD tx inconclusive, TDP1 cell noCPT 5.8µM, TDP1 cell CPT 4.6µM
O=C(OCc1cc(=O)n2cc(Br)ccc2n1)c1ccc(Cl)c(S(=O)(=O)NCc2ccccc2)c1	TDP1 cell noCPT inconclusive, TDP1 cell CPT inconclusive
Cc1cccc(NC2=Nc3ccccc3N3C2=Nc2c(c(C)nn2-c2ccccc2)C3c2ccc(O)c(O)c2)c1 (centres undefined)	HT1080 IDH1KD tx 16.4µM, TDP1 cell noCPT inconclusive, HT1080NT lethal 14.6µM, TDP1 cell CPT inconclusive
O=C(Nc1c(-c2ccc3c(c2)OCO3)[nH][nH]c1=O)c1ccc2c(c1)OCO2	none
CCN(CC)S(=O)(=O)c1ccc2nc(NC(=O)c3ccccc3OC)sc2c1	TDP1 cell noCPT 5.2µM, TDP1 cell CPT inconclusive (no result: IL1B secr inh, HT1080 IDH1KD tx, HT1080NT lethal)
Cc1cccc(CS(=O)(=O)CC2Nc3ccc(C(=O)NCc4ccccc4)cc3NC2=O)c1 (centres undefined)	TDP1 cell noCPT 6.51µM, TDP1 cell CPT 11.6µM (no result: IL1B secr inh, HT1080 IDH1KD tx, HT1080NT lethal)
COc1ccc(/C=C(\C#N)c2nc3ccccc3c(=O)[nH]2)cc1OC	TDP1 cell noCPT 18µM, TDP1 cell CPT inconclusive (no result: IL1B secr inh, HT1080 IDH1KD tx, HT1080NT lethal)
CCCCCCN(C(=O)CCCN1C(=O)NC(c2ccc([N+](=O)[O-])cc2)C(C(=O)OCc2ccccc2)=C1C)C(C)C(=O)NCCCC (centres undefined)	IL1B secr inh -63, TDP1 cell noCPT 9.2µM, TDP1 cell CPT 12µM

High-throughput results as filed in PubChem BioAssay.
